# Screening data as filed in PubChem BioAssay.
# PI4K2A block: qHTS for small molecular inhibitors of PI4K2A; 420,000 tested, 0.13% active; purified PI4K2A, ADP-Glo luminescence, 1 h; hits give low values; AID 1346378, 2018; Phosphatidylinositol 4-kinase type 2-alpha (Homo sapiens), Q9BTU6; activity change, negative = inhibition, % at 76.9 µM; in the data active = activity change below about -50%; inconclusive = mostly about -30% to -49%;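 also: -100% = wells without enzyme as full effect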
# Target sequence (Q9BTU6 whole entry, looked up): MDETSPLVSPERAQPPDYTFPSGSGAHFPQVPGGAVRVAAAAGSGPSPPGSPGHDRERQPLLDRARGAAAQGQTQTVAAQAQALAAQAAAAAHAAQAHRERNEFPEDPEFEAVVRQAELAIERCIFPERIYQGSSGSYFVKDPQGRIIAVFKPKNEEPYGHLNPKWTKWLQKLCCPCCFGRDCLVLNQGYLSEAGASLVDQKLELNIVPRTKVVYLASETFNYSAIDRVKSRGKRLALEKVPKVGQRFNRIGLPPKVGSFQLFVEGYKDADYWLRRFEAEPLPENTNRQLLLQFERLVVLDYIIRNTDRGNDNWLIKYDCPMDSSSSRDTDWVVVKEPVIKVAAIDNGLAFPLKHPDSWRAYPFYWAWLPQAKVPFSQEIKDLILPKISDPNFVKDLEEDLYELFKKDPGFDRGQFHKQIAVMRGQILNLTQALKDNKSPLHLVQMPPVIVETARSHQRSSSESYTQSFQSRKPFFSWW
#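 PI4K2A activity was measured by ADP-Glo luminescence: enzyme (4 ug/mL stock) and phosphatidylinositol (1.2 mM stock) in Tris pH 7.5/MgCl2/EGTA/Triton X-100 buffer were reacted with ATP (300 microM stock) for one hour at ambient temperature.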
# KB-3-1 tox: qHTS assay for MDR1-selective chemotherapeutics: Primary screen using the parental adenocarcinoma cell KB-3-1; KB-3-1 viability, CellTiter-Glo ATP luminescence, 72 h; Potency, µM (top dose mostly 46.1 µM), most hits filed as cytotoxic; 400,000 tested, 1.4% active; AID 1347075, 2019; also: potency is read from the fitted curve at half-maximal effect; nearly all actives have a fitted effect of over 60% in size
#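 Luminescent ATP read-out (CellTiter-Glo) measures survival of drug-naive KB-3-1 cells after 72 h compound exposure at 37 °C. Titration series was screened from lowest to highest concentration, with DMSO vehicle plates as background controls.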
# Giardia kill: Small Molecules that selectively kill Giardia lamblia: qHTS | Giardia lamblia trophozoite viability | activity change, % at 7.66 µM, hits read low | AID 540267, 2011 | 340,000 tested, 0.15% active; in the data active = activity change below about -80%; inconclusive = between about -30% and that limit;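 also: parasites exposed to compound for two days anaerobically before the ATP read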
#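 Compounds were tested on trophozoites seeded at 100 cells/well and held 48 hrs at 37 deg C anaerobically. An ATP-based luminescent kit measured the remaining live cells.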
# KB-V1 MDR tox: qHTS assay for MDR1-selective chemotherapeutics: Primary screen using the drug-selected MDR subline cells KB-V1; AID 1347076, 2019; KB-V1 MDR cells viability, CellTiter-Glo, 72 h; Potency, µM (doses to about 46.1 µM), most hits filed as cytotoxic; 400,000 tested, 3.4% active; also: potency is read from the fitted curve at half-maximal effect; nearly all actives have a fitted effect of over 60% in size
#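 Drug-selected KB-V1 cells, grown in DMEM lacking phenol red with 10% FBS, receive compound titrations; after three days at 37 degrees C, surviving cell ATP is quantified by CellTiter-Glo luminescence and responses normalized and curve-fitted.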
# A549 viability: Nrf2 qHTS screen for inhibitors: counterscreen for cytotoxicity; A549 ARE-Fluc cells, CellTiter-Fluor viability, 18-24 h; Potency, µM (series often up to 46 µM), for inactives: at the highest dose activity change, negative = cytotoxicity, actives largely listed as inhibitors; 390,000 tested, 0.16% active; also: potency is read from the fitted curve at half-maximal effect
#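 A549 ARE-Fluc cells in 5% FBS OPTI-MEM, 5000 cells/well, rested 2 h then exposed to compounds in concentration-response for 18-24 h at 37 °C. Viability by CellTiter-Fluor fluorescence (Ex 405/Em 525) after 30 min; luciferase luminescence (BugLite, 15 min, RT) read afterwards.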
# Nrf2 inh: Nrf2 qHTS screen for inhibitors | A549 ARE-Fluc reporter, luciferase luminescence, 18-24 h | Potency, µM (series often up to 46 µM), for inactives: at the highest dose activity change, negative = inhibition, most hits filed as inhibitors | 360,000 tested, 2.1% active | AID 504444, 2011; also: potency is read from the fitted curve at half-maximal effect; nearly all actives have a fitted effect of over 60% in size
#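 In this cell-based qHTS, ARE-driven firefly luciferase in A549 cells reports Nrf2 activity; the luminescent signal after BugLite lysis is the measured value, with a prior CellTiter-Fluor read for cell health.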
# * hit, by the source's call; i = inactive; ? = inconclusive; · = no result given; ! = a repeat was not active; [ ] = dose if it differs, or a comment. Compounds with a hit are over-represented: about 5.7% of the library has one in this group of screens. Unless noted, calls follow the shape of the dose curve; as a rule, active = well fitted curve in the direction sought with a large enough effect; inconclusive = small, poorly fitted or top-dose-only effect, or another doubt; inactive = no such curve, though single readings can be large; an effect the other way counts as inactive or inconclusive. Unless noted, % is scaled to controls: 0 for no effect and ±100 for the full control effect.
SMILES,PI4K2A block,KB-3-1 tox,Giardia kill,KB-V1 MDR tox,A549 viability,Nrf2 inh
O=C(c1ccc2c(=O)n(-c3ccccc3)c(=O)[nH]c2c1)N1CCN(Cc2cccs2)CC1,·,i,0.3,i,6.8%,3.3%
CCS(=O)(=O)CCSc1nc(C)cc(C)c1C#N,-4.0,i,26.0,i,-1.0%,0.0%
CC(C)Oc1ccc(/C=N/NC(N)=S)cc1,2.7,?,-15.7,14.6µM*,-1.3%,10.0%
O=C(c1ccc(Cl)cc1)N1CCN(c2ccnc3cc(Cl)ccc23)CC1,-3.2,?,-12.0,?,?,20.6µM*
COc1ccc(C(NC(C)=O)c2ccc3cccnc3c2O)c(OC)c1 (centres undefined),0.2,7.31µM*,3.3,?,?,·
O=C1CCCN1c1ccc(S(=O)(=O)NCCOc2ccccc2)cc1,-1.4,i,-28.2,i,-11.1%,12.6µM*
CC1(C)CC(=O)C2=C(C1)NC1=C(C(=O)c3ccccc31)C2c1ccc(Cl)cc1 (centres undefined),-2.7,?,-1.0,14.6µM*,?,?
COc1ccc2c(c1)c(=O)c(C(=O)c1ccccc1)cn2Cc1ccc(C)cc1,0.5,?,-18.1,18.4µM*,-12.1%,?
CCN(CC)C(=O)CC[C@H]1CC[C@]2(CCCN(C(=O)c3ccco3)C2)O1,4.7,·,·,·,·,·
CN1c2ccccc2N(C)C1c1ccc2c(c1)OCO2,6.9,5.8µM*,-5.5,i,-14.2%,?
CC(C)(C)c1ccc(C(=O)N2CC(=O)Nc3ccc(F)cc3C2c2ccc(F)cc2)cc1 (centres undefined),0.9,18.4µM*,·,?,-18.7%,7.1%[9.27 µM]
Cc1ccccc1CN1CCCCC(NC(=O)Nc2ccccc2)C1=O (centres undefined),-3.7,·,·,·,·,·
O=C(Nc1ccc(SC(F)F)cc1)c1ccc2c(=O)n3c(nc2c1)CCC3,-1.1,i,-16.3,i,?,5.8µM*
Nc1ncnc2c1C1(CCCCC1)Cc1ccccc1-2,7.4,?,-7.5,23.1µM*,-2.2%,7.3%
Nc1[nH]c2cc(C(F)(F)F)ccc2c1C(=O)N1CCN(CCc2ccccc2)CC1,-0.7,·,·,·,·,·
CCC(C)Nc1ccc(NC(C)CC)cc1 (centres undefined),-16.2,?,-101.3*!,?,0.146µM*,0.0731µM*
COC(=O)c1cc(CSc2nc3ccccc3c(=O)n2C)oc1C,-1.1,i,-16.9,?,5.0%,18.4µM*
CCOc1ccccc1CNC(=O)C1CCN(C(=O)N2CC(CC)Oc3ccc(C)cc32)CC1 (centres undefined),2.7,·,·,·,1.5%,?
COc1ccc(C(=O)c2cn[nH]c2-c2cc(Cl)ccc2O)cc1,-2.0,?,-13.6,18.4µM*,-4.6%,7.5%
OCCCN=C1CCCc2c1[nH]c1ccc(Cl)cc21,7.6,9.2µM*,-8.8,1.46µM*,0.4%,-4.3%
COc1ccc(C(=O)C[n+]2ccc(Cl)c3ccc(Cl)cc32)cc1,·,i,·,i,·,·
COc1ccc(C(CNC(=O)c2cccc(S(=O)(=O)Nc3ccc(C)cc3)c2)N2CCOCC2)cc1 (centres undefined),0.8,?,-11.0,?,3.2%,-6.2%
CN(C)c1ccc(-c2nn3c(-c4ccccc4Cl)nnc3s2)cc1,-7.0,0.581µM*,-0.2,1.16µM*,-6.4%,-16.2%
CCn1c(=O)c2cc(S(=O)(=O)NCCOc3ccccc3)ccc2n(CC)c1=O,4.1,i,5.8,i,-2.8%,-19.0%
CCc1ccccc1CNC(=O)C1CCC(CNS(=O)(=O)c2cccc3cccnc23)CC1 (centres undefined),-5.9,·,·,·,·,·
SMILES,PI4K2A block,KB-3-1 tox,Giardia kill,KB-V1 MDR tox,A549 viability,Nrf2 inh
CCN1CCCCC(NC(=O)c2ccc(Cl)cc2Cl)C1=O (centres undefined),3.3,·,·,·,·,·
CCN(CC)S(=O)(=O)c1ccc(NC(=O)c2ccc(OCC3CCCO3)cc2)cc1 (centres undefined),-3.7,i,-2.8,14.6µM*,-8.8%,?
O=C(NCc1ccc(C(=O)N2CCCC2)cc1)c1cccc(Br)c1,-1.0,·,·,·,·,·
COc1ccc(CCNC(=O)CCc2c(C)nc3cc(-c4cccc(F)c4)nn3c2C)cc1OC,1.4,i,·,i,0.2%,-12.6%
CC(C)(C)c1ccc(CC(=O)N2CCC2(C)C(=O)NCc2ccc(Cl)cc2)cc1 (centres undefined),3.5,?,·,20.6µM*,·,·
CCOc1cc(CNCCO)cc(Br)c1OCc1ccccc1Cl,-10.2,?,25.0,23.1µM*,-0.1%,?
NS(=O)(=O)c1cccc(NC(=O)CSc2nn(-c3ccccc3)c(=S)s2)c1,-3.9,i,-9.1,i,0.7%,-11.5%
c1ccc2sc(-c3csc4c3CCNC4)nc2c1,-3.7,·,·,·,·,·
COCC(=O)N1CC[C@H]2[C@@H]1c1cc(-c3cccc(OC)c3)ccc1N(C)[C@H]2CO,-3.2,·,·,·,·,·
O=S(=O)(Nc1nc2ccccc2nc1N1CCN(c2ccccc2)CC1)c1ccc(F)cc1,0.1,?,-1.3,5.17µM*,?,25.9µM*
CCOCCCn1c(=N)c(S(=O)(=O)c2ccc(Cl)cc2)cc2c(=O)n3cccc(C)c3nc21,-9.9,i,·,?,1.8%,-12.6%
CCOC(=O)C1=C(C)n2c(s/c(=C/c3cccc([N+](=O)[O-])c3)c2=O)=NC1c1ccc(O)c(OC)c1 (centres undefined),2.7,?,-6.6,18.4µM*,?,?
COc1ccc(C2Nc3ccccc3C(=O)N2Cc2ccc(C(F)(F)F)cc2)cc1COc1ccc(NC(C)=O)cc1 (centres undefined),·,·,·,·,7.2%,?
Cc1ccc(OCCn2c(NC(=O)c3ccco3)nc3ccccc32)cc1,1.6,?,-4.8,?,-12.4%,-25.4%
Cc1ccc(C2N=C(Nc3nc4ccccc4o3)NC3=C2C(=O)CC(C)(C)C3)cc1 (centres undefined),·,i,-0.7,i,-2.4%,21.6%
COCCc1nn2c(=O)cc(COC(=O)C(c3ccccc3)c3ccccc3)nc2s1,-2.0,i,·,i,2.8%,?
N#Cc1ccc(C(=O)NCc2ccc3c(c2)CCN3C(=O)c2ccc(F)cc2)cc1,3.2,i,·,i,-7.9%,·
